Measured values taken from PubChem BioAssay AID1159580 (chemical genetic matrix, 2015).
“And” between values parts separate entries of the source, which are not always exact repeats. Equal entries are not always repeated. Screen size: about 5,500 compounds; about 2,000 (36%) were called active. Inconclusive results (about 18%) are left out. Rule as the data show it: active = normalized growth mostly below about 0.91 (no sharp cut-off); inconclusive = no clear call, values can overlap the other calls; inactive = mostly above about 0.92. This is one part of the list.

Assay: chemical genetic growth profiling, strain panel (AID 1159580);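 also: tested at 20 µM; growth read once vehicle control cultures reached saturation at 30 °C; 1 = growth at the plate median or of vehicle wells; lower values mean less growth of the strain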
Settings: growth OD
[1] = S. cerevisiae deletion strains, locus YDR150W, strain NUM1, stronger effect = lower value
[2] = S. cerevisiae deletion strains, locus YMR307W, strain GAS1, stronger effect = lower value
[3] = S. cerevisiae deletion strains, locus YNL322C, strain KRE1, stronger effect = lower value

Measured: normalized growth

CCCn1c(C)c(C(=O)c2ccc3ccccc3c2)c2ccccc21
inactive: S. cerevisiae deletion strains, locus YAL040C, strain CLN3, stronger effect = lower value 0.99 | S. cerevisiae deletion strains, locus YCL061C, strain MRC1 (second series), stronger effect = lower value 0.99 | [1] 1.01 | S. cerevisiae deletion strains, locus YDR363W, strain ESC2, stronger effect = lower value 0.96 | S. cerevisiae deletion strains, locus YER002W, strain NOP16, stronger effect = lower value 0.999 | [2] 1.01 | S. cerevisiae deletion strains, locus YNL175C, strain NOP13, stronger effect = lower value 0.974 | S. cerevisiae deletion strains, locus YNL197C, strain WHI3, stronger effect = lower value 0.977 | S. cerevisiae deletion strains, locus YNL224C, strain SQS1, stronger effect = lower value 1 | [3] 0.991 | S. cerevisiae deletion strains, locus YOR083W, strain WHI5 (second series), stronger effect = lower value 0.995

c1ccc2c(c1)cc1ccc3cccc4ccc2c1c34
inactive: S. cerevisiae deletion strains, locus YAL013W, strain DEP1, stronger effect = lower value 1.03 | S. cerevisiae deletion strains, locus YBR021W, strain FUR4, stronger effect = lower value 1.05 | S. cerevisiae deletion strains, locus YBR229C, strain ROT2, stronger effect = lower value 1.02 | S. cerevisiae deletion strains, locus YCL029C, strain bik1, stronger effect = lower value 0.995 | S. cerevisiae deletion strains, locus YDL035C, strain GPR1, stronger effect = lower value 1.03 | S. cerevisiae deletion strains, locus YDL074C, strain BRE1, stronger effect = lower value 1.06 | S. cerevisiae deletion strains, locus YDL101C, strain DUN1, stronger effect = lower value 1.03 | S. cerevisiae deletion strains, locus YDL134C, strain PPH21, stronger effect = lower value 1.02 | S. cerevisiae deletion strains, locus YDL185W, strain tfp1, stronger effect = lower value 0.995 | S. cerevisiae deletion strains, locus YDL192W, strain arf1, stronger effect = lower value 0.994 | S. cerevisiae deletion strains, locus YDR101C, strain arx1, stronger effect = lower value 0.995 | [1] 1.02 | S. cerevisiae deletion strains, locus YDR162C, strain NBP2, stronger effect = lower value 1.03 | S. cerevisiae deletion strains, locus YDR318W, strain mcm21, stronger effect = lower value 0.996 | S. cerevisiae deletion strains, locus YDR388W, stronger effect = lower value 0.988 | S. cerevisiae deletion strains, locus YDR502C, strain sam2, stronger effect = lower value 1.02 | S. cerevisiae deletion strains, locus YEL061C, strain CIN8, stronger effect = lower value 1.02 | S. cerevisiae deletion strains, locus YER110C, stronger effect = lower value 0.981 | S. cerevisiae deletion strains, locus YER155C, strain BEM2, stronger effect = lower value 1.01 | S. cerevisiae deletion strains, locus YER167W, strain BCK2, stronger effect = lower value 1.03 | S. cerevisiae deletion strains, locus YGL078C, strain dbp3, stronger effect = lower value 0.988 | S. cerevisiae deletion strains, locus YGL086W, strain mad1, stronger effect = lower value 0.993 | S. cerevisiae deletion strains, locus YGL248W, strain PDE1, stronger effect = lower value 1.02 | S. cerevisiae deletion strains, locus YGR078C, strain PAC10, stronger effect = lower value 1.03 | S. cerevisiae deletion strains, locus YGR135W, strain pre9, stronger effect = lower value 1.01 | S. cerevisiae deletion strains, locus YGR229C, strain SMI1, stronger effect = lower value 1.05 | S. cerevisiae deletion strains, locus YGR252W, strain gcn5, stronger effect = lower value 1 | S. cerevisiae deletion strains, locus YHR030C, strain SLT2, stronger effect = lower value 1.01 and 0.927 | S. cerevisiae deletion strains, locus YHR079C, strain IRE1 (second series), stronger effect = lower value 0.982 | S. cerevisiae deletion strains, locus YHR079C, strain IRE1, stronger effect = lower value 0.988 | S. cerevisiae deletion strains, locus YHR094C, strain hxt1, stronger effect = lower value 0.993 | S. cerevisiae deletion strains, locus YHR129C, strain ARP1, stronger effect = lower value 1.02 | S. cerevisiae deletion strains, locus YHR200W, strain rpn10, stronger effect = lower value 0.998 | S. cerevisiae deletion strains, locus YIL066C, strain RNR3, stronger effect = lower value 1.02 | S. cerevisiae deletion strains, locus YIL073C, strain SPO22, stronger effect = lower value 1.02 | S. cerevisiae deletion strains, locus YIL125W, strain kgd1, stronger effect = lower value 1.01 | S. cerevisiae deletion strains, locus YIR030C, strain dcg1, stronger effect = lower value 0.991 | S. cerevisiae deletion strains, locus YJL095W, strain BCK1, stronger effect = lower value 1.05 and 0.943 | S. cerevisiae deletion strains, locus YJL134W, strain LCB3, stronger effect = lower value 1.01 | S. cerevisiae deletion strains, locus YJL168C, strain set2, stronger effect = lower value 0.989 | S. cerevisiae deletion strains, locus YJL187C, strain SWE1 (second series), stronger effect = lower value 1.03 | S. cerevisiae deletion strains, locus YJR043C, strain POL32, stronger effect = lower value 1.06 | S. cerevisiae deletion strains, locus YJR066W, strain TOR1, stronger effect = lower value 0.903 | S. cerevisiae deletion strains, locus YJR075W, strain HOC1, stronger effect = lower value 1.02 | S. cerevisiae deletion strains, locus YKL009W, strain mrt4, stronger effect = lower value 0.994 | S. cerevisiae deletion strains, locus YKL068W, stronger effect = lower value 1 | S. cerevisiae deletion strains, locus YKL085W, strain MDH1 (second series), stronger effect = lower value 1.01 | S. cerevisiae deletion strains, locus YKL085W, strain MDH1, stronger effect = lower value 1.01 | S. cerevisiae deletion strains, locus YKL190W, strain CNB1, stronger effect = lower value 1.01 | S. cerevisiae deletion strains, locus YKR001C, strain vps1, stronger effect = lower value 0.994 | S. cerevisiae deletion strains, locus YLR039C, strain RIC1, stronger effect = lower value 1.02 | S. cerevisiae deletion strains, locus YLR058C, strain SHM2, stronger effect = lower value 1.02 | S. cerevisiae deletion strains, locus YLR102C, strain apc9, stronger effect = lower value 0.99 | S. cerevisiae deletion strains, locus YLR113W, strain HOG1, stronger effect = lower value 0.961 | S. cerevisiae deletion strains, locus YLR262C, strain YPT6, stronger effect = lower value 1.04 | S. cerevisiae deletion strains, locus YLR268W, strain sec22, stronger effect = lower value 1.01 | S. cerevisiae deletion strains, locus YLR330W, strain CHS5, stronger effect = lower value 1.01 | S. cerevisiae deletion strains, locus YLR342W, strain FKS1 (second series), stronger effect = lower value 1.01 | S. cerevisiae deletion strains, locus YLR371W, strain rom2, stronger effect = lower value 0.994 | S. cerevisiae deletion strains, locus YLR418C, strain cdc73, stronger effect = lower value 1.03 | S. cerevisiae deletion strains, locus YML016C, strain PPZ1, stronger effect = lower value 1.02 | S. cerevisiae deletion strains, locus YML032C, strain rad52, stronger effect = lower value 0.996 | S. cerevisiae deletion strains, locus YML124C, strain tub3, stronger effect = lower value 0.996 | S. cerevisiae deletion strains, locus YMR078C, strain ctf18, stronger effect = lower value 1.01 | S. cerevisiae deletion strains, locus YMR223W, strain ubp8, stronger effect = lower value 1.01 | S. cerevisiae deletion strains, locus YMR263W, strain SAP30, stronger effect = lower value 1.03 | [2] 1.02 | S. cerevisiae deletion strains, locus YNL067W, strain RPL9B, stronger effect = lower value 1.04 | S. cerevisiae deletion strains, locus YNL128W, strain TEP1, stronger effect = lower value 1.04 | S. cerevisiae deletion strains, locus YNL153C, strain GIM3, stronger effect = lower value 1.02 | S. cerevisiae deletion strains, locus YNL183C, strain NPR1, stronger effect = lower value 0.884 | S. cerevisiae deletion strains, locus YNL233W, strain BNI4, stronger effect = lower value 1.03 | S. cerevisiae deletion strains, locus YNL250W, strain rad50, stronger effect = lower value 0.998 | S. cerevisiae deletion strains, locus YNL271C, strain bni1, stronger effect = lower value 1 | S. cerevisiae deletion strains, locus YNL298W, strain CLA4, stronger effect = lower value 1.01 | S. cerevisiae deletion strains, locus YNL307C, strain MCK1, stronger effect = lower value 0.993 | [3] 1.02 | S. cerevisiae deletion strains, locus YNR052C, strain pop2, stronger effect = lower value 0.982 | S. cerevisiae deletion strains, locus YOL006C, strain TOP1, stronger effect = lower value 1.04 | S. cerevisiae deletion strains, locus YOL012C, strain htz1 0.939 | S. cerevisiae deletion strains, locus YOL147C, strain pex11, stronger effect = lower value 0.992 | S. cerevisiae deletion strains, locus YOR061W, strain CKA2, stronger effect = lower value 1.01 | S. cerevisiae deletion strains, locus YOR069W, strain VPS5, stronger effect = lower value 1.04 | S. cerevisiae deletion strains, locus YOR136W, strain idh2, stronger effect = lower value 0.99 | S. cerevisiae deletion strains, locus YOR144C, strain elg1, stronger effect = lower value 0.989 | S. cerevisiae deletion strains, locus YOR184W, strain ser1, stronger effect = lower value 1.01 | S. cerevisiae deletion strains, locus YOR231W, strain MKK1, stronger effect = lower value 0.979 | S. cerevisiae deletion strains, locus YOR316C, strain cot1, stronger effect = lower value 0.992 | S. cerevisiae deletion strains, locus YPL055C, strain LGE1, stronger effect = lower value 1.08 | S. cerevisiae deletion strains, locus YPL241C, strain CIN2, stronger effect = lower value 1.03 | S. cerevisiae deletion strains, locus YPL256C, strain CLN2, stronger effect = lower value 0.996 | S. cerevisiae deletion strains, locus YPR119W, strain clb2, stronger effect = lower value 0.983 | S. cerevisiae deletion strains, locus YPR141C, strain kar3, stronger effect = lower value 1 | S. cerevisiae deletion strains, locus YPR163C, strain tif3, stronger effect = lower value 0.995 | S. cerevisiae deletion strains, locus YPR167C, strain met16, stronger effect = lower value 1 | S. cerevisiae deletion strains, strain wtn01, stronger effect = lower value 1.01 | S. cerevisiae strains, strain wild type, stronger effect = lower value 1.01
